Measured values taken from the supplement of paper PMC8387472.

compound: Nc1cc(F)ccc1NC(=O)c1ccc(CNC(=O)/C=C/c2cccnc2)cc1 [Tucidinostat (Chidamide)]; test: fraction of microhomology deletions among edited reads; higher = more MH deletions; settings: mESC; 2uM; 72 h treatment, harvest day 5

| Target | fraction of microhomology deletions among edited reads |
| --- | --- |
| 32.0 (DMSO control at this site: 1-bp insertion 0.03, MH deletion 0.85, edited 0.898) AGAAGTCCAGGATCAGGGGGACTGGGGTCGGGAGGGTGGGGCAGGAAGGAAGCCAGAATCA | 0.904 |
| 26.0 (DMSO control at this site: 1-bp insertion 0.518, MH deletion 0.262, edited 0.026) AGGGCGCGCCCCACGCACTCTGCGGCAAGTCCCTCTGCGGCAAGTCCTCGGCCCGGAAGAC | 0.278 |
| 34.0 (DMSO control at this site: 1-bp insertion 0.184, MH deletion 0.385, edited 0.103) ATTATAGGACCCTGAGGGAGCAGAGATGTGGGAATGGGGGCCGAGCCAATTGTGATGTAAG | 0.409 |
| 18.0 (DMSO control at this site: 1-bp insertion 0.114, MH deletion 0.789, edited 0.094) GCGCAAGTGCATAAGTTTTTCTTAAGGCGTGCCTTTAAGGCGTGCCTTTGTCGGTCCTGGA | 0.797 |
| 41.0 (DMSO control at this site: 1-bp insertion 0.022, MH deletion 0.754, edited 0.115) AAAGAGACAGCAGGTATGAATCCATCTTCCTGACCCTTGGGACCAGCCGGGGCAGTGAAGC | 0.709 |
| 15.0 GCGCCTCCAATGACCCAGTGGGATCCTACTCCATAATGGGATCCTGGGGATTCCTCGCTCC | 0.289 |
| 47.0 (DMSO control at this site: 1-bp insertion 0.095, MH deletion 0.585, edited 0.118) GAGTGGTCCCGAGCCAGGAACTGTGTGTGTTGCAGGGGGGCAGTAACTCCCCAACTCCCTC | 0.442 |
| 35.0 (DMSO control at this site: 1-bp insertion 0.01, MH deletion 0.72, edited 0.098) CCACTTTTAGAGAGGGTGAAAATCATCAGTTATCATCAGGGCAACAAATTGCTTTCTCCTA | 0.687 |
| 16.0 (DMSO control at this site: 1-bp insertion 0.172, MH deletion 0.29, edited 0.05) CGGACTGCACACATGGGTAGGATCGTGCACGCGAGGTAGGATCGTGCACGCGAAGTTATTC | 0.302 |
| 19.0 (DMSO control at this site: 1-bp insertion 0.121, MH deletion 0.101, edited 0.057) TCTGCAGGGGTCGGAACCCGGGGGCTAGGGCTATCCCGGGGGCTAGGGCTATTAGCGAACC | 0.188 |
| 22.0 (DMSO control at this site: 1-bp insertion 0.573, MH deletion 0.229, edited 0.045) CTGATGGTTGAAGGATTTAGCCGGGGTCCTAGACGCCGGGGTCCTAGACGAAAGGGCCACG | 0.209 |
| 38.0 (DMSO control at this site: 1-bp insertion 0.063, MH deletion 0.487, edited 0.17) GGGCTGGGTGCTAAAATGAGGAGCTCCAAGAAGACTGAGGTGAACCTGGAGGCCCCTGAGC | 0.458 |
| 5.0 (DMSO control at this site: 1-bp insertion 0.214, MH deletion 0.567, edited 0.105) CGCTGACCCGAGACCTACGCGAACCGAAATCGGCGACCGGTGCGCAAGCAGGGCTGGCGTC | 0.526 |
| 1.0 (DMSO control at this site: 1-bp insertion 0.521, MH deletion 0.323, edited 0.141) GTGTCACAGTGCACGAGTGACGGGATAATGTGCTGACAGGTAATTGATAGGCTTCCAACTT | 0.215 |
| 0.0 (DMSO control at this site: 1-bp insertion 0.463, MH deletion 0.339, edited 0.14) AGGATTACCGAGACCTACGCGAACCGAAATCGCTGTCCGGTGCGCAAGCAGGGCTGGCGTC | 0.275 |
| 3.0 (DMSO control at this site: 1-bp insertion 0.109, MH deletion 0.149, edited 0.09) TGCTAGCGCCCCCACAAAGCGGACCAGCCAGCACTATAGGGAATAAGGCCAACTTGCACCC | 0.204 |
| 7.0 (DMSO control at this site: 1-bp insertion 0.128, MH deletion 0.374, edited 0.098) TACTCAACCGAGACCTACGCGAACCGAAATCGTATGCCGGTGCGCAAGCAGGGCTGGCGTC | 0.427 |
